Source: PubChem BioAssay AID435006 (Sanford-Burnham Center for Chemical Genomics, 2010)
In all, about 1,300 compounds went through this assay and about 1,100 (85%) were called active. Rule as the data show it: active = inhibition above about 48%; inactive = the rest. The set was probably picked from earlier hits. Not all results are given here.

Experiment: NALP3 inhibitors retested in yeast, confirmation, luminescence, single concentration (AID 435006)
Conditions: yeast expressing human NALP3, luminescence; at 10 µM; active compounds read high

| Compound | inhibition |
| --- | --- |
| Cc1ccc(-c2nc3ccccc3c(=O)n2-c2ccc(Br)cn2)cc1 | 73.3% (active) |
| O=C1/C(=C\c2ccc3c(c2)OCO3)N2CCC1CC2 | 59.5% (active) |
| C[C@]12CCC3C(CC[C@H]4C[C@@H](O)CC[C@]34C)C1CC[C@@H]2O (stereo partly specified) | 57.9% (active) |
| C[C@]12CCC3C(CC[C@H]4C[C@@H](O)CC[C@]34C)C1C[C@@H](O)[C@H]2O (stereo partly specified) | 53% (active) |
| CCCCCCCCCCCCn1ccc(=N)cc1 | 82.9% (active) |
| Cc1cc2ccccn2c1C(C[N+](=O)[O-])c1c(F)cccc1Cl (stereo unspecified) | 72.8% (active) |
